From PubChem BioAssay
Activity calls are given as the source filed them. Unless noted, how the calls were made is not given here.

How the values were obtained:
[1] = system: XIP peptide (Xip251-270) binding; assay: XIP fragment 251-270 binding compounds – biochemical, small-molecule microarray, fluorescence 635/667 nm, 0.1 µg/mL protein, primary screen (AID 1182); conditions: fluorescent protein binding, 635 nm, higher = more signal, called active from +8 up or from −8 down
XIP peptide (Xip251-270) = assay: compounds binding XIP fragment 251-270 – biochemical, small-molecule microarray, fluorescence 635/667 nm, 0.5 µg/mL protein, primary screen (AID 1183); conditions: fluorescence 635 nm, higher = more signal
[2] = blood-stage malaria parasite viability loss – strain 3D7, DAPI fluorescence, 100 nL, primary screen (AID 1184);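 further: parasites grown inside human red blood cells in medium with human serum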; conditions: P. falciparum 3D7 growth, 3 d, higher = more signal
[3] = biological target: Homeobox protein Hox-A13 (Mus musculus) (UniProt Q62424); assay: disruptors of Hoxa13 oligonucleotide interaction – biochemical, fluorescence polarization, labeled oligonucleotide, primary screen (AID 1185); conditions: Hoxa13:DNA binding, 15 min, higher = more signal, called active from +8 up or from −8 down
Sequence of Homeobox protein Hox-A13 (Mus musculus) (Q62424 whole entry, looked up): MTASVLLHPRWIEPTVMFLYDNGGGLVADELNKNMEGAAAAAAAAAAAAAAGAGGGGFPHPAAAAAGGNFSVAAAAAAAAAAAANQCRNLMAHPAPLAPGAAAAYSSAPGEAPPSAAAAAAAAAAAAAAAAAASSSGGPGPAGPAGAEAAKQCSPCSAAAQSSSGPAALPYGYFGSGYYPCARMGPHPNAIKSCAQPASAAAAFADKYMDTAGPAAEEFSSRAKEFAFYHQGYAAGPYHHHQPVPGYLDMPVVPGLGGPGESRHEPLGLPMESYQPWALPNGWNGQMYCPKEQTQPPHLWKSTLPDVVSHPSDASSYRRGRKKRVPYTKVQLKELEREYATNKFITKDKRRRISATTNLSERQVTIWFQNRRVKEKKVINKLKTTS

[4] = blockers of DNA damage checkpoint Chk1 activation – imaging, HeLa, hydroxyurea, phospho-Chk1 antibody, percent positive cells, primary screen (AID 1186); conditions: hydroxyurea-induced phospho-Chk1 immunofluorescence imaging, higher = more signal
[5] = blockers of DNA damage checkpoint Chk1 activation – imaging, HeLa, hydroxyurea, phospho-Chk1 nuclear intensity, primary screen (AID 1187); conditions: hydroxyurea-induced phospho-Chk1 immunofluorescence imaging, higher = more signal

Row | SMILES | composite z-score [1] | composite z-score (XIP peptide (Xip251-270)) | z-score [2] | z-score [3] | z-score [4] | z-score [5]
1 | CC(C)c1ccc(NN2C(C(O)c3cccc(O)c3)C=CC3C(=O)N(c4ccccc4)C(=O)C32)cc1 (stereo not given) | 0.305 (inactive) | 0.668 | -0.0362 | -4.3 (inactive) | 0.999 (inactive) | 0.88 (inactive)
2 | C=C(COC)C(=O)CC[C@H](OC(C)=O)c1cccc(OCCO)c1 | 0.623 (inactive) | -0.762 | -2.3 | -4.76 (inactive) | 0.305 (inactive) | -0.0656 (inactive)
3 | CCOC(=O)C[C@H]1[C@H](OC(=O)c2ccccc2-c2ccccc2)[C@@H](NC(=O)c2ccc3ccccc3c2)c2cc(OCCCO)ccc2N1C(=O)c1ccc2ccccc2n1 | 0.157 (inactive) | 0.171 | -0.34 | -2.08 (inactive) | 0.308 (inactive) | -0.334 (inactive)
4 | O=C1[C@]2(CO)C=C(Br)[C@@H](C[C@@H]2c2ccccc2)[C@@]12CO2 | -0.0567 (inactive) | 0.0525 | 0.808 | -2.52 (inactive) | -0.0932 (inactive) | -0.0264 (inactive)
5 | COCCOC(=O)N1C(=O)[C@@]2(c3cc(C#CCCO)ccc31)[C@H](C(=O)NC[C@H](O)c1ccccc1)[C@H]1C(=O)O[C@H](c3ccccc3)[C@H](c3ccccc3)N1[C@@H]2c1ccc(O)cc1 | -0.246 (inactive) | 0.692 | 0.363 | -3.53 (inactive) | -0.392 (inactive) | -0.542 (inactive)
6 | CCOC(=O)C1=CCC(c2ccc([N+](=O)[O-])cc2)N(S(=O)(=O)c2ccc(C)cc2)C1 (stereo not given) | -0.15 (inactive) | 0.27 | -1.3 | -1.24 (inactive) | -0.021 (inactive) | 0.144 (inactive)
7 | CCOC(=O)C[C@H]1[C@H](OC(=O)c2ccc(C(=O)c3ccccc3)cc2)[C@@H](NC(=O)C2CCCCC2)c2cc(OCCCO)ccc2N1C(=O)c1ccccc1 | -0.373 (inactive) | 0.186 | 0.863 | -2.97 (inactive) | 0.454 (inactive) | 0.0465 (inactive)
8 | CC(C)(C)OC(=O)CC[C@@]1(C(=O)O)N=C(c2ccc(OCCCO)cc2)O[C@@H]1c1ccccc1N=[N+]=[N-] | 1.37 (inactive) | -0.333 | 0.603 | -5.2 (inactive) | -0.157 (inactive) | -0.51 (inactive)
9 | O=C1N(CCS(=O)(=O)c2ccccc2)Cc2ccccc2C[C@]12N=C(c1ccc(OCCCO)cc1)O[C@@H]2c1ccccc1 | 0.194 (inactive) | 0.789 | -2.34 | -2.61 (inactive) | -0.719 (inactive) | -0.709 (inactive)
10 | COc1cc(C(O)C2C=CC3C(=O)N(c4ccccc4)C(=O)C3N2Nc2ccc(C#N)cc2)cc(OC)c1OC (stereo not given) | 1.42 (inactive) | 0.906 | 0.162 | -4.55 (inactive) | 0.859 (inactive) | 0.668 (inactive)
11 | CC(C)C(O)C1C=CC2C(=O)N(c3ccccc3)C(=O)C2N1Nc1ccc(C#N)cc1 (stereo not given) | 0.613 (inactive) | 0.748 | 0.207 | -2.61 (inactive) | -0.877 (inactive) | -0.419 (inactive)
12 | [N-]=[N+]=NCc1ccccc1[C@H]1OC(c2ccc(OCCCO)cc2)=N[C@@]1(CCS(=O)(=O)c1ccccc1)C(=O)N1CCOCC1 | 1.53 (inactive) | 0.768 | -2.22 | -3.2 (inactive) | -0.0312 (inactive) | 0.246 (inactive)
13 | COCCOC(=O)N1C(=O)[C@@]2(c3cc(C#CCNC(N)=O)ccc31)[C@H](c1ccc(O)cc1)N1[C@H](c3ccccc3)[C@H](c3ccccc3)OC(=O)[C@H]1[C@@H]2C(=O)NC[C@H](O)c1ccccc1 | 1.82 (inactive) | 0.733 | -0.0916 | -3.19 (inactive) | -0.107 (inactive) | -0.369 (inactive)
14 | C=CC[C@@H](OC(=O)Nc1ccc(OC)cc1)c1ccc(O)c2ccccc12 | 1.08 (inactive) | 0.737 | -0.166 | -0.5 (inactive) | 0.311 (inactive) | 0.626 (inactive)
15 | Cc1ccc(S[C@]2(C(=O)NCC(C)C)CC(=O)N(Cc3ccccc3Cl)[C@@H]2c2ccc(CO)cc2)cc1 | 0.0729 (inactive) | -0.313 | 0.423 | -2.53 (inactive) | 0.259 (inactive) | 0.658 (inactive)
16 | COCCOC(=O)N1C(=O)[C@@]2(c3cc(C#CCC(C(=O)OC)C(=O)OC)ccc31)[C@H](c1ccc(O)cc1)N1[C@H](c3ccccc3)[C@H](c3ccccc3)OC(=O)[C@H]1[C@@H]2C(N)=O | 1.39 (inactive) | 0.619 | -0.486 | -3.8 (inactive) | 0.676 (inactive) | 0.98 (inactive)
17 | COCCOC(=O)N1C(=O)[C@@]2(c3cc(C#CCNC(N)=O)ccc31)[C@H](c1ccccc1OCCO)N1[C@H](c3ccccc3)[C@H](c3ccccc3)OC(=O)[C@H]1[C@@H]2C(N)=O | -0.0949 (inactive) | 0.467 | -0.585 | -2.6 (inactive) | 0.0842 (inactive) | -0.266 (inactive)
18 | COCC(=C=CC[C@@H](O)c1ccc(CO)o1)CCO | 0.848 (inactive) | 0.344 | -1.61 | -3.24 (inactive) | -1 (inactive) | -0.68 (inactive)

Row | SMILES | composite z-score [1] | composite z-score (XIP peptide (Xip251-270)) | z-score [2] | z-score [3] | z-score [4] | z-score [5]
19 | COc1ccc(C(O)C2C=CC3C(=O)N(C)C(=O)C3N2Nc2ccccc2)cc1OCc1ccccc1 (stereo not given) | 0.492 (inactive) | 0.879 | 0.039 | -4.69 (inactive) | 0.593 (inactive) | 0.344 (inactive)
20 | CC(C)NC(=O)[C@@]1(Cc2ccccc2I)c2ccccc2C(=O)N(Cc2ccccc2)[C@H]1c1ccc(CO)cc1 | 0.257 (inactive) | 0.784 | -1.22 | -4.87 (inactive) | -0.303 (inactive) | -0.346 (inactive)
21 | CC(C)C(=C=CC[C@H](O)c1ccccc1OCCO)C[C@H](O)c1ccccn1 | 0.241 (inactive) | 0.0067 | -1.41 | -4.79 (inactive) | 0.293 (inactive) | 0.546 (inactive)
22 | COC(=O)c1ccc(C(O)C2C=CC3C(=O)N(c4ccccc4)C(=O)C3N2Nc2ccc(C#N)cc2)o1 (stereo not given) | 0.324 (inactive) | 0.37 | 0.229 | -3.24 (inactive) | -0.645 (inactive) | -0.852 (inactive)
23 | COC(=O)c1ccc(OC)c(/C=C\CC(OC(C)=O)c2ccccc2)c1 (stereo not given) | 0.322 (inactive) | 0.501 | 0.0859 | -2.35 (inactive) | 0.237 (inactive) | 0.328 (inactive)
24 | C=C[C@@H](COC(C)=O)N(Cc1ccc([N+](=O)[O-])cc1)S(=O)(=O)c1ccc(Br)cc1 | 0.13 (inactive) | 0.656 | 0.242 | -3.25 (inactive) | -0.617 (inactive) | -0.411 (inactive)
25 | CC(=O)NCCCC[C@@H]1NC(=O)[C@@H]2C[C@H](C(=O)NCCCCCCNC(=O)CS)[C@H](c3ccc(O)cc3)N2C1=O | 0.757 (inactive) | 0.596 | 0.648 | -5.16 (inactive) | 0.34 (inactive) | 0.0918 (inactive)
26 | Cc1ccc(S[C@]2(C(=O)NC3CC3)CC(=O)N(C3CCCCC3)[C@@H]2c2ccc(CO)cc2I)cc1 | 1.01 (inactive) | 0.784 | -1.34 | -4.11 (inactive) | -0.0105 (inactive) | 0.06 (inactive)
27 | COCCOC(=O)N1C(=O)[C@@]2(c3cc(C#CCCO)ccc31)[C@H](c1ccc(O)cc1)N1[C@H](c3ccccc3)[C@H](c3ccccc3)OC(=O)[C@H]1[C@@H]2C(N)=O | 0.599 (inactive) | 0.77 | -0.662 | -5.33 (inactive) | -0.296 (inactive) | -0.841 (inactive)
28 | COCCOC(=O)N1C(=O)[C@@]2(c3cc(C#Cc4ccc(OC)cc4)ccc31)[C@H](C(=O)N1CCN(c3ncccn3)CC1)[C@H]1C(=O)O[C@H](c3ccccc3)[C@H](c3ccccc3)N1[C@@H]2c1ccc(O)cc1 | 0.0853 (inactive) | 0.481 | -1.38 | 0.261 (inactive) | -0.0134 (inactive) | -0.454 (inactive)
29 | C[C@H]1NC(=O)[C@H](Cc2ccccc2)NC(=O)[C@@]23C(=O)N[C@@H](Cc4ccccc4)C2[C@H](C)[C@@]2(C)O[C@H]2C3/C=C/C/C=C\CNC1=O (stereo not given in full) | -0.325 (inactive) | -1.16 | -1.45 | -5.77 (inactive) | -0.227 (inactive) | 0.0899 (inactive)
30 | CCC(CC)C(O)C1C=CC2C(=O)N(c3ccccc3)C(=O)C2N1Nc1ccc(C#N)cc1 (stereo not given) | 0.132 (inactive) | 0.799 | 0.324 | -1.39 (inactive) | 0.288 (inactive) | 0.192 (inactive)
31 | COC(=O)[C@@]1(Cc2ccccc2)[C@H]2c3cc(C(=O)N4CCCC4)n(C)c3C[C@H]2CN1C(=O)c1ccccc1 | -0.0625 (inactive) | 0.46 | -0.994 | -5.7 (inactive) | 0.0684 (inactive) | -0.0761 (inactive)
32 | N[C@@H](Cc1ccccc1)Cn1cc(-c2ccccc2)nn1 | -0.259 (inactive) | -0.533 | 0.942 | -0.823 (inactive) | 0.201 (inactive) | 0.117 (inactive)
33 | COc1ccc([Si](C)(C)[C@@H]2[C@@H](CCn3cc([C@H](O)c4ccccc4)nn3)O[C@]3(C(=O)N(Cc4ccc(N5C(=O)c6cccc7cccc5c67)cc4)c4ccccc43)[C@H]2C)cc1 | 1.02 (inactive) | 0.182 | -2.8 | 0.474 (inactive) | -0.506 (inactive) | -0.524 (inactive)
34 | CC(C)c1ccc(NN2C(C(O)c3ccc(N(C)C)cc3)C=CC3C(=O)N(c4ccccc4)C(=O)C32)cc1 (stereo not given) | -0.0313 (inactive) | 0.618 | -0.286 | -2.2 (inactive) | 0.148 (inactive) | -0.072 (inactive)
35 | O=C1C2C=CC(C(O)c3ccc(F)cc3)N(Nc3ccccc3)C2C(=O)N1c1ccccc1 (stereo not given) | 0.669 (inactive) | -0.168 | 0.191 | -4.12 (inactive) | -0.125 (inactive) | -0.391 (inactive)
